Only some compounds are listed: those with a hit (about 5.4% of all), similar ones and a draw of the others.
Mdm2-MdmX inh: human Mdm2/MdmX binding inhibition | O15151+Q00987 | SaOS-2 split-luciferase Mdm2/MdmX complementation, luminescence | inhibition, % at 8 µM | hit rate 3% among 330,000 | AID 485346;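 active = inhibition of at least 50% at 8 µM in the primary screen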
Target sequence (O15151 whole entry, looked up): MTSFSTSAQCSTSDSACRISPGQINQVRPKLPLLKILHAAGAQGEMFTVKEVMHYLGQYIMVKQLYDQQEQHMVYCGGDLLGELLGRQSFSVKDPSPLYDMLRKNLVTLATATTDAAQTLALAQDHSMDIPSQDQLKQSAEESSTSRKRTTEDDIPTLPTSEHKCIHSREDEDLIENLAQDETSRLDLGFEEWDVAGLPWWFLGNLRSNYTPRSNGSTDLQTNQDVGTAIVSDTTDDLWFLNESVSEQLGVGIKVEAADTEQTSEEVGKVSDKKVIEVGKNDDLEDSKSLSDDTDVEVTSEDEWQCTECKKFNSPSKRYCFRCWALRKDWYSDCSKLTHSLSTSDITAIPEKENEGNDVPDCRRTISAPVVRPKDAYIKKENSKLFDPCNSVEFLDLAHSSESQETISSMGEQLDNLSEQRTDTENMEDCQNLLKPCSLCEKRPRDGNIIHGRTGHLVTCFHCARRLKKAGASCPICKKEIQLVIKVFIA
Target sequence (Q00987 whole entry, looked up): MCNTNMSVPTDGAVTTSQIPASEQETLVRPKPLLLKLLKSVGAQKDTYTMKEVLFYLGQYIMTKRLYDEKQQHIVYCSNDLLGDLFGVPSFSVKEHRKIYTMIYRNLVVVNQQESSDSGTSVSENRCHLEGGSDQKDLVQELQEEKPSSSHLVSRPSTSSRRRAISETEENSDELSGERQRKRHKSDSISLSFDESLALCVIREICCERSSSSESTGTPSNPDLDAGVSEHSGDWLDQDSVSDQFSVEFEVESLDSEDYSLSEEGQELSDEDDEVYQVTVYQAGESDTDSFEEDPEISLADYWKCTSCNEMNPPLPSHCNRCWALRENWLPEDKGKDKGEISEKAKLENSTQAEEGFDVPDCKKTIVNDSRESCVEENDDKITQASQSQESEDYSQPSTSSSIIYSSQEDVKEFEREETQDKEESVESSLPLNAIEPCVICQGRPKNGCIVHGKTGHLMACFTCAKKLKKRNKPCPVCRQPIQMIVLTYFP
Beta apoptosis: beta cell apoptosis inhibition; AID 435005; INS-1E cytokine-induced death, ATP luminescence, 48 h; percent of positive-control rescue, neutral wells zero; hit rate 0.8% among 300,000; protection from apoptosis, % (concentration not given with the values);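 active = Every replicate reaches about 75%, or at least half do and their mean reaches it too, limit read from the data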;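 also: 0% = cytokine-treated negative control wells and 100% = positive control rescue; higher means more ATP so stronger rescue from cytokine killing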
Calb FLC: C. albicans growth modulation with fluconazole. AID 1979. hit rate 0.57% among 300,000. C. albicans CaCi-2 (fluconazole-resistant clinical isolate) + fluconazole, Alamar Blue growth, 48 h. growth inhibition, % (concentration not given with the values);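 active = growth inhibition above about 58% in most replicates, limit read from the data, passing the limit was not always enough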;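 also: all wells also contain fluconazole at 8 µg/ml as a sub-toxic cotreatment; 0% = median of DMSO wells and 100% = median of geldanamycin control wells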
CSC inhib: cancer stem cell inhibition | cancer stem cell-like cells viability, luminescence | inhibition, % at 7.5 µM | hit rate 1.1% among 300,000 | AID 2717; in the data active = inhibition above about 75%; tested in HMLE shEcad cells
SKKanGAS inh: SKKanGAS growth inhibition; S. pyogenes SKKanGAS, kanamycin growth, BacTiter-Glo, 6 h; AID 1662; hit rate 1.3% among 300,000; inhibition, % at 7.5 µM;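 active = mean replicate score, as percent of positive control median, at least 50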;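 also: strain carries kanamycin resistance gene driven by streptokinase promoter and grows in 40 µg/ml kanamycin; loss of luminescence reflects streptokinase promoter inhibition or plain growth inhibition; 0% = median of DMSO wells and 100% = positive control at its reference dose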
MPTP block: permeability transition pore inhibition. isolated mouse mitochondria, Ca2+ swelling absorbance, 30 min. inhibition, % at 10 µM. hit rate 1.4% among 360,000. AID 602449;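 active = inhibition of 50% or more, scaled per plate between neutral and stimulator controls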;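 also: 0% = DMSO wells given calcium and 100% = 1 mM EGTA wells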
* marks the source's active call; other numbers are inactive results; ? = inconclusive; . = no result given.

SMILES | Mdm2-MdmX inh | Beta apoptosis | Calb FLC | CSC inhib | SKKanGAS inh | MPTP block
Cc1cc(C(=O)NNc2ccc(Cl)cc2)no1 | 5.8 | -6.7 | 102.6* | 117.4* | -2.3 | 1.5
CCOc1ccc(-c2c(=O)n(O)c3ccccc3[n+]2[O-])cc1 | 12.2 | -3.9 | 8.3 | -6.8 | 2.7 | 0.1
O=C(NC(=S)NNC(=O)c1cnccn1)c1ccc(F)cc1 | 45.1 | 78.5* | ? | 61.2 | 29.3 | 0.8
NC(=O)NOCc1ccc(Cl)cc1Cl | -5.8 | -6.6 | -6.5 | 9.3 | -18.3 | -1.4
FC(F)(F)c1cc(C(F)(F)F)c2ccc(N3CCOCC3)nc2n1 | -4.4 | -0.1 | 3.6 | -5.9 | 0.7 | -1.5
N=C1/C(=C\c2ccc(OC(=O)c3ccccc3Cl)cc2)C(=O)N=C2SC(N3CCOCC3)=NN12 | 3.6 | -6.4 | 27.5 | -3.4 | 53.5* | 1.2
O=C(O)c1ccccc1N1C(=O)C2C3CCC(C3)C2C1=O (configuration not stated) | -1.3 | -1.2 | 0.5 | -5.9 | -1.0 | -2.0
O=C(NCc1nnc(SCC(=O)N2CCN(c3ccccc3)CC2)o1)c1ccco1 | 10.3 | 4.8 | -4.6 | . | 0.2 | -0.8
S=C(Nc1ccccc1)N1N=CCC1c1ccccc1 (configuration not stated) | -11.7 | -6.7 | -3.9 | -3.7 | -4.7 | 0.8
O=C(O)CC1=C(c2ccc(F)cc2)CCC1=O | -1.0 | 0.3 | 2.2 | -5.1 | 12.7 | 0.6
Cc1cccc(/C=c2\s/c(=C\C(=O)C(C)(C)C)[nH]c2=O)c1 | 24.1 | 6.6 | 2.7 | 44.4 | 76.9* | 3.3
COc1ccc(CNCCNC(=O)c2ccco2)c(OC)c1OC | 8.5 | 0.7 | 91.3* | -5.9 | -2.5 | -1.1
Cc1cc(C)nc(N/N=C/c2cc3c(cc2[N+](=O)[O-])OCO3)n1 | 7.2 | -2.7 | ? | 0.3 | -7.4 | 1.6
O=C(NC(=S)Nc1cccc(Cl)c1N1CCOCC1)c1cccs1 | 25.9 | -4.7 | -1.3 | -4.2 | 13.2 | 0.3
CCOc1ccc(C)cc1-n1nc2ccccc2n1 | -3.5 | -4.5 | -5.0 | -5.3 | -3.0 | -0.5
CCCC(O)(CCC)C(=O)NNc1ccc(C)cc1 | -3.5 | 6.8 | 110.6* | 23.0 | -15.1 | 2.1
CC(C)C1CC(CCNCc2ccc(N(C)C)cc2)(c2ccccc2)CCO1 (configuration not stated) | 34.0 | 2.0 | -5.0 | -30.1 | 4.6 | 3.3
O=[N+]([O-])c1ccc(CP(=O)(c2ccccc2)c2ccccc2)cc1 | -4.0 | 22.3 | 4.0 | 80.6* | 2.9 | 0.6
O=C(Cc1csc(NC(=O)Nc2cccc(Cl)c2)n1)NCc1cccnc1 | 17.0 | 1.5 | 0.5 | . | 89.0* | -2.5
COc1ccccc1NS(=O)(=O)c1ccc(N2CCOCC2)c(N)c1 | 13.6 | -2.4 | . | -5.6 | . | -1.0
CCCCCCCCOC(=O)C1=C(C)Nc2nnnn2C1c1cccs1 (configuration not stated) | 41.1 | 2.2 | 7.2 | 102.0* | 107.5* | 20.1
O=C(NCc1ccc(C(F)(F)F)cc1)c1ccc2c(c1)S(=O)(=O)c1ccccc1C2=O | -10.8 | -2.0 | 7.8 | -0.1 | 50.7* | 4.6
O=C(CNc1cccc(F)c1)Nc1cccc(S(=O)(=O)N2CCCCC2)c1 | 12.1 | . | . | . | . | -2.8
CCSc1nc(C)c(C)c(=O)[nH]1 | 9.7 | . | 10.2 | . | -0.9 | 0.0
COc1ccc(C(=O)NC(=S)N(Cc2ccccc2)Cc2ccccc2)cc1 | 29.9 | 21.1 | 23.4 | 29.4 | 96.1* | 3.1
SMILES | Mdm2-MdmX inh | Beta apoptosis | Calb FLC | CSC inhib | SKKanGAS inh | MPTP block
CCOC(=O)c1cc(-c2ccccc2C)nn1Cc1cc(C)no1 | -27.5 | -8.1 | . | 1.0 | . | -0.5
CC(C)CC(=O)NC(=S)N(Cc1ccccc1)Cc1ccccc1 | -17.4 | -1.7 | -0.5 | 3.4 | 53.6* | 0.5
O=C(NC1CCCCC1)NC1C2CC3CC(C2)CC1C3 (configuration not stated) | -8.3 | 1.4 | -13.7 | 1.5 | 54.5* | -0.7
COc1ccc(CCN2CC(C(=O)OC(C)C(=O)Nc3ccc(NC(C)=O)cc3)CC2=O)cc1OC (configuration not stated) | . | . | . | . | . | -0.5
O=C(CCN1CCOCC1)N1c2ccccc2Sc2ccc(Cl)cc21 | 16.6 | -5.6 | -9.1 | 4.3 | 2.3 | -2.1
COc1ccc(NC2=NCCC(=O)N2Cc2cccs2)cc1 | 27.3 | -3.6 | 22.0 | -0.3 | -7.4 | -0.6
COc1cc2sc(-c3ccccc3OC)c(-c3ccc(O)cc3)c2cc1OC | 27.1 | -10.1 | . | 80.2* | . | 0.6
O=S(=O)(Cc1ccccc1)N1CCc2ccccc21 | -32.7 | 3.9 | 100.3* | 1.2 | -3.7 | .
CCOc1ccc(-n2c(-c3ccccc3)c[n+]3c2CCCCC3)cc1 | 27.0 | 98.8* | 87.3* | 23.1 | 5.3 | 4.8
COc1cc(NC(=O)Nc2cccc(Cl)c2)c(OC)cc1NC(=O)CN1CCCCC1 | 38.6 | 8.1 | . | 114.7* | 40.5 | 7.5
CCOC(=O)c1csc(NC(=O)CSc2nnnn2-c2ccc(OCC)cc2)n1 | . | . | -7.8 | . | -2.7 | -0.2
CCOc1cc(N2CCOCC2)c(OCC)cc1NC(=O)CN1CCC(Cc2ccccc2)CC1 | 13.1 | -4.5 | 10.3 | 84.3* | -0.7 | 3.2
NC(=O)COC(=O)CCCc1c[nH]c2ccccc12 | 6.6 | -4.0 | -2.4 | -8.2 | 2.3 | 0.6
CCn1c(=O)c(C(=O)NCc2cccnc2)c(O)c2ccccc21 | 47.3 | -3.0 | 94.2* | -10.1 | -1.3 | -0.2
CCCCC(=O)Nc1nc(C)c(-c2csc(Nc3cc(OC)ccc3OC)n2)s1 | 39.1 | 2.7 | -2.2 | 81.3* | 9.4 | 8.0
COc1ccc(-c2nc(SCc3ccccc3)n(C(=O)c3ccco3)n2)cc1 | -28.9 | -4.3 | ? | -5.5 | 4.8 | 2.2
Cn1nnc2cc(C(=O)Nc3ccc(Cl)cc3)ccc21 | -10.4 | -1.7 | 8.3 | -9.3 | 4.4 | -0.3
Cc1cc(C)c(-c2cc(NC(=O)CSc3n[nH]c(N)n3)n(-c3ccccc3)n2)cc1C | -3.5 | -4.0 | 52.1 | 6.2 | 12.0 | -3.3
O=C(O)c1ccc(NC(=S)NC(=O)c2ccc(-c3ccccc3)cc2)cc1 | -29.6 | 8.3 | 84.4* | -10.7 | 17.0 | 0.3
Cc1ccc(-c2nnc(SCC(=O)NNC(=O)COc3cccc(C)c3)n2C)cc1 | -22.2 | -2.6 | 10.2 | -4.5 | 7.6 | -0.5
CC(=O)Nc1ccc(C2=NNC(=Nc3cccc(S(=O)(=O)N(C)C)c3)SC2)cc1 | 19.8 | 96.3* | -4.1 | 37.5 | 1.7 | -0.1
COc1ccc(-c2c(-c3ccccc3OC)sc3ccccc23)cc1 | 19.3 | 20.5 | -7.7 | 20.5 | 4.8 | 12.0
COc1cc(OC)cc(C(=O)Nc2ccc(Nc3ccccc3)cc2)c1 | -3.0 | 20.9 | -5.0 | 88.5* | 22.1 | 1.4
CC[C@H]1OC(=O)[C@H](C)[C@@H](O[C@H]2C[C@@](C)(OC)[C@@H](O)[C@H](C)O2)[C@H](C)[C@@H](O[C@@H]2O[C@H](C)C[C@H](N(C)C)[C@H]2O)[C@](C)(OC)C[C@@H](C)C(=O)[C@H](C)[C@@H](O)[C@]1(C)O | -17.8 | -5.9 | -19.7 | -19.3 | 104.4* | 4.2
O=C(Cc1c(C(=O)O)[nH]c2ccccc12)NCCN1CCN(c2cccc(Cl)c2)CC1 | 8.6 | -5.0 | -4.8 | -10.2 | -11.3 | -3.5
